From PubChem BioAssay
Mdm2 MdmX PPI – disrupts the human Mdm2-MdmX interaction; inhibition, % at 8 µM; 330,000 tested, 3% active; SaOS-2 split-luciferase Mdm2/MdmX complementation, luminescence; AID 485346;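 active means inhibition of at least 50% at 8 µM in the primary screen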
HSP90 inh – inhibitors of HSP90 luciferase refolding in rabbit reticulocyte lysate; 290,000 tested, 0.91% active; inhibition, % at 5.6 µM; AID 1789; luciferase refolding luminescence, 3 h;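 active means inhibition above the screen-wide mean plus 3 SD, computed separately per campaign, cut at about 16% in these data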;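 further: 0% = DMSO wells and 100% = 60 µM geldanamycin wells; inhibitors lower the luminescence because luciferase stays unfolded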
CF NFkB inh – inhibitors of cystic fibrosis induced NF-kB. AID 588850. inhibition, % at 5 µM. 360,000 tested, 0.86% active. KKLEB NF-kB-GFP reporter, PAF-induced, GFP fluorescence overnight;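 active means at least 50% inhibition at 5 µM, scaled per plate between neutral and stimulator controls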;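 further: PAF is a Pseudomonas aeruginosa culture filtrate used as stimulus; plate controls were PAF-stimulated DMSO wells for no effect and unstimulated DMSO wells for full effect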
KKLEB cytotox – CF airway cell cytotoxicity counter-screen | KKLEB CF airway cells viability, ATPlite luminescence, overnight; hits give low values; cells stimulated with P. aeruginosa culture filtrate | 360,000 tested, 0.36% active | activity change (cytotoxicity), % at 5 µM;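 active means corrected activity change at or below -50% at 5 µM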
LGR2 antag – Drosophila LGR2 receptor signaling inhibition | HEK293 LGR2, CRE-luciferase, bursicon-stimulated, 4 h | inhibition, % at 9.99 µM | 380,000 tested, 0.35% active | AID 720647;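 active means drop in luminescence signal, shown as inhibition above about 50% in the replicate tests, limit read from the data, passing the limit was not always enough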;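 further: agonist challenge used bursicon conditioned medium at about half maximal strength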
Peg3 prom inh – reduces Peg3 promoter-driven luciferase expression in HeLa. HeLa PEG-Prom luciferase reporter, luminescence, overnight. inhibition, % at 20 µM. 360,000 tested, 1.7% active. AID 588405;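 active means inhibition of at least 50% at 20 µM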
Mdm2-MdmX conf – confirmation of human Mdm2/MdmX interaction inhibitors; shares compounds with Mdm2 MdmX PPI; Mdm2-MdmX binding, luminescent assay; inhibition, % at 8 µM; 10,000 tested, 55% active; in the data active means inhibition above about 40%
Full FLuc ctr – inhibits full-length luciferase, flagging false Mdm2/MdmX hits. shares compounds with Mdm2 MdmX PPI. SaOS-2 full-length luciferase counterscreen, luminescence. inhibition, % at 8 µM. 6,200 tested, 77% active. AID 504607;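 active means mean inhibition at 8 µM reaching about 37%, which flags the compound as non-specific, limit read from the data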;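 further: p53-null SaOS-2 cells with luciferase driven by a doxycycline-inducible promoter; compound on cells about two nights before reading with doxycycline added after day one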
* hit, by the source's call; x = no result shown. An excerpt weighted towards active compounds, which were near 3.6% of everything screened.

SMILES | Mdm2 MdmX PPI | HSP90 inh | CF NFkB inh | KKLEB cytotox | LGR2 antag | Peg3 prom inh | Mdm2-MdmX conf | others
CC(C)NC(=O)N(C)C[C@@H]1OCc2ccccc2-c2ccccc2C(=O)N([C@H](C)CO)C[C@H]1C | x | x | x | x | -7 | x | x
O=C(CCN1C(=O)S/C(=C\c2ccccc2)C1=O)N1CCCCC1 | 1 | 0 | 1 | 2 | -6 | -133 | x
C[C@@H]1CN([C@@H](C)CO)C(=O)c2cccc(NC(=O)Nc3ccc(F)cc3)c2O[C@H]1CN(C)C(=O)NC1CCCCC1 | x | x | x | x | -11 | x | x
CCNC1=C(Cl)C(=O)c2ccccc2C1=O | 16 | 6 | 6 | -11 | x | -1 | x
COc1ccc(C2CC(c3ccc(Cl)cc3)=NN2c2ccc(S(N)(=O)=O)cc2)cc1 (stereo not drawn) | 87* | x | 24 | -7 | 19 | 24 | 15
O=[N+]([O-])c1cc(CN2CCOCC2)c2cccnc2c1O | x | 0 | x | x | x | x | x
Cc1ccc(S(=O)(=O)Nc2ccc3c(c2)CC(=O)N([C@H](C)CO)C[C@H](C)[C@@H](CN(C)S(C)(=O)=O)O3)cc1 | x | x | x | x | -12 | x | x
CCCCCc1cc(=O)oc2c(C(CCN3CCCC3)c3ccc(N(C)C)cc3)c(OC)cc(OC)c12 (stereo not drawn) | 97* | x | 14 | -27 | -5 | 97* | 39 | Full FLuc ctr=53*
C/C=C/c1cnc2c(c1)C(=O)N([C@@H](C)CO)C[C@@H](C)[C@@H](CN(C)S(=O)(=O)c1ccccc1)O2 | x | x | x | x | 16 | x | x
CC(C)C[C@@H](C(=O)NC1CCN(Cc2ccccc2)CC1)N1C(=O)N2CCc3c([nH]c4ccccc34)[C@@]2(C)C1=O | 60* | 2 | -14 | -10 | 12 | 46 | 46* | Full FLuc ctr=58*
N#CC(C#N)=c1ccc2c(c1)N1C3=C(CCCC3)CC3CCCCC31N=2 (stereo not drawn) | 67* | -2 | 10 | -20 | x | -21 | 46* | Full FLuc ctr=38*
CC(=O)OCCCNc1cc(Sc2ccc(C)cc2)c2nonc2c1[N+](=O)[O-] | 54* | 5 | 30 | 4 | 51* | 30 | 59* | Full FLuc ctr=68*
CCCCCn1c(=S)[nH]c2ncccc2c1=O | 32 | -3 | 7 | -8 | x | 7 | x
O=C(Nc1ccc(Oc2ccccc2)nc1)C1CCN(Cc2ccco2)CC1 | -10 | -3 | 10 | 11 | -4 | 29 | x
CN1CCN(c2ccc(C(=O)c3cn(-c4ccc(F)c(Cl)c4)nn3)cc2)CC1 | 81* | 2 | 8 | -20 | -18 | 38 | 42* | Full FLuc ctr=91*
CC1(C)Cc2c(c(N3CCOCC3)nc3sc4c(NN)ncnc4c23)CS1 | 61* | -1 | 42 | -32 | x | 43 | 12
COC(=O)c1ccccc1NC(=O)CSc1nc(-c2ccco2)cc(C(F)(F)F)n1 | 67* | 1 | 35 | -16 | 8 | 25 | 62* | Full FLuc ctr=74*
Oc1c(Cl)cc(CN2CCOCC2)c2cccnc12 | 78* | x | 48 | -42 | 23 | 31 | 84* | Full FLuc ctr=42*
COc1ccc(NC(=O)N(C)C[C@H]2OCCCC[C@@H](C)Oc3ccc(NS(C)(=O)=O)cc3C(=O)N([C@@H](C)CO)C[C@H]2C)cc1 | x | x | x | x | -4 | x | x
O=C(C[C@@H]1C[C@@H]2c3cc(NC(=O)Cc4ccncc4)ccc3O[C@@H]2[C@@H](CO)O1)NCc1ccccc1 | x | x | x | x | 13 | x | x
CN1CCN(C(=O)c2ccc3c(c2)N(Cc2cccc(Cl)c2)C(=O)c2ccccc2S3(=O)=O)CC1 | 7 | 4 | 15 | 5 | -19 | -3 | x
O=C(Nc1ccc(F)cc1)Nc1nnc(-c2ccncc2)s1 | 69* | 3 | 85* | -48 | 10 | -13 | 32
CCN(CC)CCNc1cc(C)nc2c1C(=O)C(=O)C=C2N1CCCCC1 | 65* | 5 | -7 | 14 | 26 | 74* | 67* | Full FLuc ctr=29
C=CCn1cnc2c(c1=O)c1nc3ccccc3nc1n2/N=C/c1ccccn1 | x | x | -179 | 21 | x | 17 | x
O=C(N/N=C/c1ccc(N2CCOCC2)s1)c1ccc(O)cc1 | x | x | -19 | 6 | 16 | -25 | x
SMILES | Mdm2 MdmX PPI | HSP90 inh | CF NFkB inh | KKLEB cytotox | LGR2 antag | Peg3 prom inh | Mdm2-MdmX conf | others
CCOC(=O)c1cc(-c2cc(OC)c(OC)c(OC)c2)nc2c1c(=O)[nH]c(=O)n2Cc1ccccc1 | 57* | 4 | -85 | 6 | -1 | 4 | 56* | Full FLuc ctr=86*
C=CCSc1nsc(NC(=O)Nc2ccc(F)cc2)n1 | 91* | 4 | 44 | -38 | 17 | -72 | 89* | Full FLuc ctr=28
O=C(CN1C(=O)c2ccccc2C1=O)c1ccccc1 | -5 | -2 | 13 | -4 | x | -18 | x
C[C@H](CO)N1C[C@H](C)[C@H](CN(C)Cc2cncnc2)Oc2ncc(/C=C/c3ccccc3)cc2C1=O | x | x | x | x | 6 | x | x
COc1ccc(Cl)cc1N/C(N)=N/c1nc(CSc2ccc(C)cc2)cc(=O)[nH]1 | 4 | 4 | 8 | -14 | -3 | 4 | x
O=C(Nc1nc2ccccc2s1)c1ccc(Cl)s1 | -228 | -2 | -32 | 8 | -57 | -371 | x
CCNC(=O)[C@@H]1[C@@H](CO)[C@@H]2Cn3c(ccc(C4=CCCCC4)c3=O)[C@H]1N2Cc1cocn1 | x | x | x | x | 1 | x | x
CCCNC(=O)C[C@H]1C[C@@H]2c3cc(NS(=O)(=O)c4ccccc4)ccc3O[C@@H]2[C@@H](CO)O1 | x | x | x | x | 15 | x | x
COc1ccc(NC(=O)N(C)C[C@@H]2Oc3ccc(NS(=O)(=O)c4cn(C)cn4)cc3C(=O)N([C@H](C)CO)C[C@@H]2C)cc1 | x | x | x | x | -19 | x | x
Cc1cc(C)c2cc(CN(CCCN(C)C)C(=S)NCc3ccccc3)c(=O)[nH]c2c1 | 53* | -2 | -11 | 2 | 5 | 5 | 30
Cc1cc(C(=O)Nc2cccc3c2O[C@H](CN(C)Cc2ccc(Oc4ccccc4)cc2)[C@@H](C)CN([C@@H](C)CO)C3=O)n(C)n1 | x | x | x | x | 0 | x | x
COc1ccc(CNC(=O)C[C@H]2C[C@H]3c4cc(NC(=O)NC5CCCC5)ccc4O[C@H]3[C@@H](CO)O2)cc1 | x | x | x | x | -4 | x | x
CCn1c(SCc2c(Cl)cccc2Cl)nc2nc3c(cc2c1=O)CCCC3 | 64* | x | 1 | -6 | -14 | 18 | 63* | Full FLuc ctr=36
FC(F)(F)c1cccc(-c2nc3nc(Cl)c(Cl)nc3[nH]2)c1 | 80* | 4 | 28 | -34 | 16 | -230 | 75* | Full FLuc ctr=69*
C[C@H](CO)N1C[C@H](C)[C@H](CN(C)S(=O)(=O)c2ccccc2)Oc2ccc(NC(=O)Nc3ccccc3)cc2CC1=O | x | x | x | x | 6 | x | x
COc1ccccc1NC(=S)N(CCCN(C)C)Cc1cc2cc3c(cc2[nH]c1=O)OCO3 | -13 | -3 | 1 | 4 | x | 25 | x
O=C(Nc1ccccc1N1CCCCC1)c1ccc(-c2cc(Cl)ccc2Cl)o1 | 50* | x | 5 | -7 | 1 | 16 | -14
C[C@H](CO)N1C[C@H](C)[C@H](CN(C)Cc2ccncc2)Oc2cc(C3=CCCCC3)ccc2S1(=O)=O | x | x | x | x | 7 | x | x
